An excerpt weighted towards active compounds, which were near 2.9% of everything screened.
IP6K1 inh = blocks human inositol hexakisphosphate kinase 1; hit rate 0.81% among 140,000; Q92551; IP6K1 kinase, ADP-Glo luminescence, 2 h; hits give low values; activity change, % (series mostly up to about 58 µM); in the data active = activity change below about -25%; also: % is scaled to controls: 0 for no effect and ±100 for the full control effect
Target sequence (Q92551 whole entry, looked up): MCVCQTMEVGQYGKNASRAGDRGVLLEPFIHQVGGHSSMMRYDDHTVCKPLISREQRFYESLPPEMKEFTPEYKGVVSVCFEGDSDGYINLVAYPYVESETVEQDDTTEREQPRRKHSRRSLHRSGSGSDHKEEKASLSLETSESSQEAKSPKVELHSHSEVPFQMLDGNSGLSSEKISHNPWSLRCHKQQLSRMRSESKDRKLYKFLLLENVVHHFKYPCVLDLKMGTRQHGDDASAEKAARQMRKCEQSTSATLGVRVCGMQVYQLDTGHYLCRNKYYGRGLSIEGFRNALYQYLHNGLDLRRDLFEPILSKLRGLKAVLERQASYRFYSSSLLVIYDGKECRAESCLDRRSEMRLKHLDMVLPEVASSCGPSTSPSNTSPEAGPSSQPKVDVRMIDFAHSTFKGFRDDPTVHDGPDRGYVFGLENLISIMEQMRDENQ
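ADP-Glo luminescence measures ADP made by human IP6K1 during a 2 h RT reaction with ATP/IP6 (mix at 1.3 mM/130 uM); top library doses 57.5 and 19.1 uM final.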
HEK293 viab = counter-screen for SNCA expression inhibitors: cell viability. HEK-293-SNCA-luc viability, GF-AFC fluorescence, 24 h. Potency, µM (doses to about 57.1 µM), for inactives: top-dose activity change, negative = cytotoxicity, hits mostly cytotoxic. hit rate 0.12% among 150,000. AID 1671193;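 also: potency is read from the fitted curve at half-maximal effect; 0% = DMSO-treated cells and -100% = medium-only wells without cells; nearly all actives have a fitted effect of over 30% in size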
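HEK-293-SNCA-luc cells (1500/well) plated 24 h, then exposed 24 h to a dilution series; GF-AFC added 30 min at 37C, fluorescence 405/540 nm; normalised to medium-only and DMSO wells, Hill fit.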
SNCA expr inhib = SNCA gene expression inhibition | Potency, µM (top dose mostly 57.2 µM), for inactives: at the highest dose activity change, negative = inhibition, hits mostly inhibitors | hit rate 0.17% among 140,000 | HEK-293 SNCA-luciferase knock-in, luminescence, 24 h;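 also: potency is read from the fitted curve at half-maximal effect; plate controls were DMSO cells for no effect and cell-free wells for full effect; nearly all actives have a fitted effect of over 45% in size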
KDM5B inh = blocks human KDM5B histone demethylase activity; KDM5B demethylase, FDH-coupled NADH fluorescence (FDH is formaldehyde dehydrogenase); Q9UGL1; hit rate 2.6% among 220,000; Potency, µM (titrated, usually from 57.7 µM), most hits filed as inhibitors; also: potency is read from the fitted curve at half-maximal effect; 0% is about no effect; nearly all actives have a fitted effect of over 70% in size
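Inhibition is measured as reduced NADH fluorescence generation from FDH coupling to formaldehyde release. Truncated KDM5BΔAP at 200 nM final acts on H3K4me3 peptide (12.5 µM in substrate mix) in pH 7.5 HEPES buffer with Tween-20, 30 min, room temperature.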
Starred values were filed as active, the others as inactive; i = inactive; ? = inconclusive; . = no result given; [ ] = another dose, or the depositor's remark. Unless noted, calls follow the shape of the dose curve; as a rule, active = well fitted curve in the direction sought with a large enough effect; inconclusive = small, poorly fitted or top-dose-only effect, or another doubt; inactive = no such curve, though single readings can be large; an effect the other way counts as inactive or inconclusive.

SMILES | IP6K1 inh | HEK293 viab | SNCA expr inhib | KDM5B inh
COc1ccc2c(c1)CCN=C2C[C@H]1CN(C(=O)CC(C)(C)C)CC[C@H]1CC(=O)O | 17 | 11%[87.6 µM] | 22%[87.6 µM] | 28µM*
NC(=O)C1CCN(Cc2nnc3cc(-c4nc(-c5ccccc5)no4)ccn23)CC1 | 10 | 13% | 96% | 6.3µM*
COc1cccc(-c2ccc(C(=O)NCCCn3ccnc3C(C)C)cn2)c1 | 23 | 2% | 19% | 28µM*
CN(C)CC(=O)Nc1ccc2n(c1=O)C[C@H]1C[C@@H]2CN(C(=O)c2ccc(-c3ccccc3)cc2)C1 | -5 | 7% | 0% | i
Cn1cc(-c2cnc(Nc3ccc(N4CCOCC4)cc3)c3c2CCO3)cn1 | -4 | -3%[87.6 µM] | 78%[87.6 µM] | ?
O=C(NCc1cccs1)c1nc(-c2cccnc2)c2cnccn12 | 0 | 5% | -22% | 25µM*
Cc1noc(-c2cn(C3CCCN(C(=O)c4cccc5[nH]ccc45)C3)nn2)n1 (centres undefined) | 1 | -2% | 86% | 20µM*
Cc1onc(-c2ccccc2)c1-c1nc2cc(Cl)ccc2c(=O)o1 | . | . | . | i
Cc1cc(NC(=O)N2CCC(CN3CCOCC3)CC2)ccc1Br | 5 | -9% | 39% | i
O=C(Cn1ccn2nc(-c3ccc(F)cc3)c(CO)c2c1=O)Nc1ccccc1Cl | 3 | 2% | -7% | 28µM*
CC(C)Oc1ccccc1CN1CCC2(CC1)CN(c1ncccn1)CC2CO (centres undefined) | 5 | -3% | 6% | ?
C#CCNC(=O)c1nc(-c2ccc(Cl)cc2)c2cnccn12 | 0 | 12%[87.6 µM] | -1%[87.6 µM] | 40µM*
CCc1nc(-c2c3n(c(=O)n(Cc4ccccc4F)c2=O)CCCC3)no1 | 0 | 8% | 5% | i
O=C(NC1CCN(c2nccc(Nc3ccccc3F)n2)CC1)c1ccccc1F | -9 | -11%[12.5 µM] | 10% | .
c1ccc(OCc2noc(-c3ccc(NC4CCSC4)nc3)n2)cc1 (centres undefined) | 14 | -2% | 59% | 28µM*
O=C1CCC(CNC(=O)c2nc(-c3ccccc3)cc3[nH]ccc23)N1 (centres undefined) | -19 | 10%[87.6 µM] | 24%[87.6 µM] | 32µM*
COc1ccc(NC(=O)N2CC[C@@H](CC(=O)O)[C@@H](CC3=NCCc4cc(OC)c(OC)cc43)C2)cc1 | 6 | 7% | 36% | 35µM*
O=C(NCCc1ccc(Cl)cc1)c1nc(-c2ccc(F)cc2)c2cnccn12 | 5 | 2% | -8% | 32µM*
CCc1ccc(C2c3c(-c4ccccc4)n[nH]c3C(=O)N2c2ccc(C(=O)O)cc2)cc1 (centres undefined) | 1 | -23% | ? | i
COc1ccc(-c2nc(N3CCOCC3)cc3c2CN(Cc2cnn(C)c2)C3=O)cc1OC | 11 | 14% | 36% | i
C[S+](=O)([O-])c1ccc(-c2cc3c(cn2)CN(CCc2ccccc2)CCN3)cc1 | 2 | -24%[87.6 µM] | -2%[87.6 µM] | 40µM*
COc1ccc(C(=O)NCc2nnc3ccc(-c4ccccc4)nn23)c(C)c1 | 16 | -13% | 12% | ?
Cc1ccc(NS(=O)(=O)C2CCS(=O)(=O)C2)cc1 (centres undefined) | -3 | 8% | -1% | i
O=C(c1cc(-c2cccc(C(F)(F)F)c2)c2cccn2n1)N1CCCC1 | -5 | -3% | -20% | .
Cc1cc(N2CCC(c3nccn3Cc3ccccn3)CC2)nc2ccccc12 | -9 | -1% | -11% | 32µM*
SMILES | IP6K1 inh | HEK293 viab | SNCA expr inhib | KDM5B inh
Cc1cc(C)c(CNC(=O)c2cc(-c3cnn(C)c3)cc3c2OCCN3C)c(=O)[nH]1 | -21 | -6%[87.6 µM] | 24%[87.6 µM] | 32µM*
Cc1cc(C)c(CNC(=O)c2cc(-c3cnn(C)c3C)cc3c2OCCN3C(C)C)c(=O)[nH]1 | -9 | 7% | 11% | ?
COc1cc(C(=O)N2CCN(C(=O)OC(C)(C)C)CC2)ccc1OCc1ccccc1 | . | . | . | i
COc1ccccc1OC(C)C(=O)c1cccc(Cl)c1 (centres undefined) | . | . | . | i
CN(C)C(=O)c1ccc(-c2ccccc2S(=O)(=O)NC(C)(C)C)s1 | 3 | -6% | 18% | i
Cn1cc(CN2Cc3c(cc(N4CCOCC4)nc3-c3cccnc3)C2=O)cn1 | 16 | 4%[87.6 µM] | 7%[87.6 µM] | 35µM*
N#Cc1cccc(-c2cn3c(n2)N(C(=O)c2ccccc2)CCC3)c1 | -6 | 1% | 83% | 20µM*
COc1ccc(N2CC(C(=O)OCC(=O)Nc3ccccc3C)CC2=O)cc1 (centres undefined) | . | . | . | i
CC1=C[C@@H](CNC(=O)c2cnccn2)[C@H](C(C)C)C[C@H]1Cc1nc2ccc(F)cc2[nH]1 | 0 | ? | -22%[87.6 µM] | ?
[Li+] | . | -5% | 0% | .
CCCc1noc(-c2cccn3c(CNC(=O)c4ccc(N(C)C)cc4)nnc23)n1 | 10 | -21% | -10% | ?
O=C(Nc1ccc2c(c1)OCCO2)C1(CCO)CCN(c2ncccn2)C1 (centres undefined) | 7 | 10% | -7% | ?
CC(C)c1nc2nccc(-c3ccsc3)n2n1 | -6 | 9% | 12% | 25µM*
COc1ccc(C(=O)NCCn2cc(SCC(=O)Nc3ccc4c(c3)OCCO4)c3ccccc32)cc1 | -1 | ? | 33% | i
O=C(NC1CCC1)c1ccc2nccn2c1 | -6 | -1%[87.6 µM] | -17%[87.6 µM] | ?
O=C(NCc1cc2n(n1)CCCNC2)c1ccc(Cn2cnnn2)cc1 | 23 | 3% | -4% | i
COCCNC(=O)c1ccc2c(c1)N(C)C(CC(=O)N(C)C(C)C)CO2 (centres undefined) | -10 | 2% | 24% | 28µM*
C=CCN1CCN(c2nc3c(c(=O)[nH]c(=O)n3C)n2Cc2ccc(Cl)cc2)CC1 | . | . | . | i
CC(C)OC(=O)N1CCC(COc2cnc3c(ccn3CC(N)=O)c2)CC1 | -8 | 3%[87.6 µM] | 21%[87.6 µM] | 40µM*
CC(=O)N1CCc2c(sc3c2c(=O)n(-c2cccc(Cl)c2C)c(=O)n3Cc2ccccc2C)C1 | 18 | ? | -7% | i
CC(Sc1nc2cc(Cl)ccc2s1)C(=O)NC1CCCC1 (centres undefined) | . | . | . | i
Cc1ccc(C(=O)NC2CCN(c3nc4ncccc4o3)CC2)cc1 | 3 | ? | 1%[87.6 µM] | 35µM*
Cc1ccc(-c2cc(C(=O)NCc3c(C)cc(C)[nH]c3=O)c3c(c2)N(C(C)C)CCO3)cc1 | 3 | -7% | ? | 25µM*
Cc1cccc(C)c1NC(=O)CS(=O)(=O)c1nc(-c2ccc(Cl)cc2)cn1-c1ccccc1 | -11 | -18% | 25% | i
Cc1cc(C)c(CNC(=O)c2nc(-c3cccc(O)c3)cc3[nH]ccc23)c(=O)[nH]1 | -15 | ? | 31%[87.6 µM] | 32µM*
COc1ccc(OCC2(C)COc3ccc(C(=O)NCCc4ccccc4)cc3N2)cc1 (centres undefined) | 4 | -4%[87.6 µM] | -26%[87.6 µM] | 32µM*
COCCn1ccc2c(C3=CCOCC3)nc(-c3cccc4[nH]ccc34)cc21 | 5 | ? | -19%[87.6 µM] | 35µM*
COc1ccc(NCc2cc3cc4c(cc3n(CC(=O)Nc3ccc(F)cc3)c2=O)OCCO4)cc1 | -7 | -5% | -2% | ?
Cc1nnn2c(C(=O)NCc3ccc(Cl)nc3)cccc12 | 3 | -15%[87.6 µM] | 20%[87.6 µM] | 35µM*
O=C(Nc1ccc(Cl)nc1)c1ccn2cncc2c1 | 7 | 6%[87.6 µM] | 48%[87.6 µM] | i

Compound activity: PubChem BioAssay, National Center for Advancing Translational Sciences (NCATS)
